What is called AC50 is the concentration giving half of the maximal activity seen.

Molecules are shown by their SMILES. Inconclusive results are not listed. Calls of active or inactive are those of the source. The calls were made as follows: active = hit-call score of the fitted dose curve at least 0.9, where 1 is the maximum; inconclusive = response in the unintended direction; inactive = score below 0.9.

The record followed here is PubChem BioAssay (EPA / NIEHS).

Adenosine receptor A1 (Bos taurus), sequence (P28190 whole entry, looked up): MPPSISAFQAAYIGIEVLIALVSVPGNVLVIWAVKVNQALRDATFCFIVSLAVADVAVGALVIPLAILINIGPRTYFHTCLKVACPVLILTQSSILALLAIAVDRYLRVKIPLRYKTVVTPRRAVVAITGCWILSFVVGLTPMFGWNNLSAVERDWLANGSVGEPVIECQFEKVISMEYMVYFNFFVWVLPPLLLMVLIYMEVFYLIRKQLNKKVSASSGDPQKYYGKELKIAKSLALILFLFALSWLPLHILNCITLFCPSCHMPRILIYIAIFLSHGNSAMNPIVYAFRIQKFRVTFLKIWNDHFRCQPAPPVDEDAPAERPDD
human Serotonin, 5-Hydroxytryptamine Receptor 5A (5HT5A), HTR5A (gene 3361), sequence (P47898 whole entry, looked up): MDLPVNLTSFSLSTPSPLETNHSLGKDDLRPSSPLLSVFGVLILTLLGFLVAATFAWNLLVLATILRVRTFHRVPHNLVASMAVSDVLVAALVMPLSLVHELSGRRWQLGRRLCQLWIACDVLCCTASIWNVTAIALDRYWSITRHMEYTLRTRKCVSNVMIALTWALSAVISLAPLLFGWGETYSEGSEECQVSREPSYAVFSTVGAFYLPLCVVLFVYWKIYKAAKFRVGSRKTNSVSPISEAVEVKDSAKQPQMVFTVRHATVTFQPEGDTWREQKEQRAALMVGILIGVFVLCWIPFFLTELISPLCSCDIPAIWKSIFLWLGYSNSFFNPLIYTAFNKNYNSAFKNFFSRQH

The target of one assay is rat Monoamine Oxidase, MAO-B, Peripheral (MAOBP), Maob (gene 25750) (UniProt P19643). The assay is described as follows: NVS_ENZ_rMAOBP: NovaScreen (NVS) Enzymatic Assay for rat Monoamine Oxidase, MAO-B, Peripheral (MAOBP) (AID 2283242).
rat Monoamine Oxidase, MAO-B, Peripheral (MAOBP), Maob (gene 25750), sequence (P19643 whole entry, looked up): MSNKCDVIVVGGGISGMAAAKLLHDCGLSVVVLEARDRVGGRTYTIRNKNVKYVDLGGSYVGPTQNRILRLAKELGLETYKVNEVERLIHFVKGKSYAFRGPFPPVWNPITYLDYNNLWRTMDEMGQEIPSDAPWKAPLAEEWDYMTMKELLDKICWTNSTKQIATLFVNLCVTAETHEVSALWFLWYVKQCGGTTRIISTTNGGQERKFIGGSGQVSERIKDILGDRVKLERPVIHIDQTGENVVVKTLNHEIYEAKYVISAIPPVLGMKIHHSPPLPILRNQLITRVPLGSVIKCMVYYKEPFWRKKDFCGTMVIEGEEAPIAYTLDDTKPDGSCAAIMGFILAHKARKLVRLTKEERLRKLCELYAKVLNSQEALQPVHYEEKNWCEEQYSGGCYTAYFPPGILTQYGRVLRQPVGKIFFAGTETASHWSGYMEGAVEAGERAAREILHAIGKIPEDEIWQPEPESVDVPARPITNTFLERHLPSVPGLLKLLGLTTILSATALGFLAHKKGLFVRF
Turning to `CCC(=O)C(CC(C)N(C)C)(c1ccccc1)c1ccccc1` (stereo unspecified), the AC50 is 4.1 µM (active).

Regarding `CCN1CCC2(CC1)COc1cc3c(cc12)N(C(=O)c1ccc(-c2ccc(-c4nnc(C)o4)cc2C)cc1)CC3`, the AC50 is 19.5 µM (active).

For the compound `C[C@]12CCC(=O)C[C@@H]1CC[C@@H]1[C@@H]2CC[C@]2(C)[C@@H](O)CC[C@@H]12`, the outcome was inactive.

In the case of `CC12CC1(C)C(=O)N(c1cc(Cl)cc(Cl)c1)C2=O` (stereo unspecified), the outcome was inactive.

A further assay deals with rat Monoamine Oxidase, MAO-A, Central (MAOAC), gene 29253. The assay is described as follows: NVS_ENZ_rMAOAC: NovaScreen (NVS) Enzymatic Assay for rat Monoamine Oxidase, MAO-A, Central (MAOAC) (AID 2283243).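 Also: potency refers to inhibition seen as signal drop below DMSO baseline.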 How it is done: NVS_ENZ_rMAOAC is a biochemical, single-readout assay that uses extracted gene-proteins from Rat brain in a tissue-based cell-free assay. Measurements were taken 1.5 hours after chemical dosing in a 96-well plate.NVS_ENZ_rMAOAC is one of one assay component(s) measured or calculated from the NVS_ENZ_rMAOAC assay. It is designed to make measurements of enzyme activity, a form of enzyme reporter, as detected with scintillation counting signals by Lysate-based radiodetection technology.Data from the assay component NVS_ENZ_rMAOAC was analyzed into 1 assay endpoint. This assay endpoint, NVS_ENZ_rMAOAC, was analyzed in the positive analysis fitting direction relative to DMSO as the negative control and baseline of activity. Using a type of enzyme reporter, loss-of-signal activity can be used to understand changes in the enzymatic activity as they relate to the gene Maoa. Furthermore, this assay endpoint can be referred to as a primary readout, because this assay has produced multiple assay endpoints where this one serves a enzymatic activity function. To generalize the intended target to other relatable targets, this assay endpoint is annotated to the oxidoreductase intended target family, where the subfamily is monoamine oxidase.
(§1) Binding assays used specific radioligands (tritiated, iodinated) with non-radioactive competitive displacement ligands in agonist or antagonist protocols (as indicated) and various reference compounds and inhibitors to titrate specific binding to receptors and transporters. Most enzyme assays (CYPs, kinases, phosphatases, proteases, HDACs) used recombinant protein and specific substrates (fluorescence mostly, some colorimetric and radioactive) and inhibitors, followed by a biochemical separation of substrate and product. All assays for the biochemical HTS were initially run in duplicate at a single concentration (10 uM for CYP450 assays and 25 uM for all others). […] Each assay was run with positive and negative controls, and concurrent controls on every plate. The follow-up (secondary) screen tested active chemical-pairs in concentration series, as well as a few additional assays not tested in the primary screen, some selected negative inactives, and several cases re-run in the concentration series for confirmatory purposes.
On to `Nc1cccc2ccccc12`, for which the AC50 is 25 µM (active).

Turning to `CCN1CCC2(CC1)COc1cc3c(cc12)N(C(=O)c1ccc(-c2ccc(-c4nnc(C)o4)cc2C)cc1)CC3`, the AC50 is 23.4 µM (active).

With `COc1ccc(OC)c(C=O)c1`, the AC50 was 17.3 µM (active).

In the case of `N#CCc1ccc(Cl)cc1`, the concentration at half-maximal activity (AC50) is 25 µM (active).

For `Oc1ccc(-c2ccccc2)cc1`, the AC50 was 13.8 µM (active).

With `O=[N+]([O-])c1ccc2c3c(cccc13)CC2`, the AC50 was 6.28 µM (active).

As for `CCOC(=O)Nc1cccc(OC(=O)Nc2ccccc2)c1`, the AC50 was 5.76 µM (active).

Consider `O=S(=O)(c1ccc(Cl)cc1)c1ccc(Cl)cc1`, for which the compound was called inactive.

A further assay has as its target Adenosine receptor A1 (Bos taurus) (UniProt P28190). The assay is described as follows: NVS_GPCR_bAdoR_NonSelective: NovaScreen (NVS) G Protein-Coupled Receptor Assay for bovine Adenosine Receptor (AdoR), Non-selective Binding (AID 2283244). How it is done: (§2) NVS_GPCR_bAdoR_NonSelective is a biochemical, single-readout assay that uses extracted gene-proteins from Bovine striatal membranes in a tissue-based cell-free assay. Measurements were taken 1 hour after chemical dosing in a 96-well plate.NVS_GPCR_bAdoR_NonSelective is one of one assay component(s) measured or calculated from the NVS_GPCR_bAdoR_NonSelective assay. It is designed to make measurements of radioligand binding, a form of binding reporter, as detected with scintillation counting signals by Filter-based radiodetection technology.Data from the assay component NVS_GPCR_bAdoR_NonSelective was analyzed into 1 assay endpoint. This assay endpoint, NVS_GPCR_bAdoR_NonSelective, was analyzed in the positive analysis fitting direction relative to DMSO as the negative control and baseline of activity. Using a type of binding reporter, loss-of-signal activity can be used to understand changes in the binding as they relate to the gene ADORA1. Furthermore, this assay endpoint can be referred to as a primary readout, because the performed assay has only produced 1 assay endpoint. To generalize the intended target to other relatable targets, this assay endpoint is annotated to the gpcr intended target family, where the subfamily is rhodopsin-like receptor.
Binding assays used specific radioligands (tritiated, iodinated) with non-radioactive competitive displacement ligands in agonist or antagonist protocols (as indicated) and various reference compounds and inhibitors to titrate specific binding to receptors and transporters. Most enzyme assays (CYPs, kinases, phosphatases, proteases, HDACs) used recombinant protein and specific substrates (fluorescence mostly, some colorimetric and radioactive) and inhibitors, followed by a biochemical separation of substrate and product. All assays for the biochemical HTS were initially run in duplicate at a single concentration (10 uM for CYP450 assays and 25 uM for all others). Assay-chemical combinations meeting a pre-defined threshold (e.g., 30% inhibition and other criteria defined below) were then run in singleton concentration-response format with maximum concentration of 20 uM for CYPs and 50 uM for all others. Each assay was run with positive and negative controls, and concurrent controls on every plate. The follow-up (secondary) screen tested active chemical-pairs in concentration series, as well as a few additional assays not tested in the primary screen, some selected negative inactives, and several cases re-run in the concentration series for confirmatory purposes.
In the case of `CC(=O)[O][Hg][c]1ccccc1`, the half-maximal activity concentration (AC50) is 25 µM (active).

Regarding `CC(C)(C)c1cc(O)ccc1O`, the compound was classed as inactive.

Consider `COc1cc(-c2ccc(N)c(OC)c2)ccc1N`, for which the compound was classed as inactive.

Turning to `O=C(O)C(F)(F)C(F)(F)C(F)(F)C(F)(F)C(F)(F)C(F)(F)C(F)(F)C(F)(F)C(F)(F)C(F)(F)F`, the compound was called inactive.

`Cn1sc(Cl)cc1=O`: the compound was classed as inactive.

Another assay deals with guinea pig Leukotriene B4 Receptor (LTB4), gene 100379538. The assay is described as follows: NVS_GPCR_gLTB4: NovaScreen (NVS) G Protein-Coupled Receptor Assay for guinea pig Leukotriene B4 Receptor (LTB4) (AID 2283247). The method in brief:
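Radioligand displacement on guinea pig spleen membranes, filter-based scintillation counting 2 h after dosing. Primary duplicate single point at 25 uM; hits over threshold (e.g. 30% inhibition) run in concentration-response up to 50 uM, DMSO baseline.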
Take `CC(=O)[O][Hg][c]1ccccc1`: the concentration at half-maximal activity (AC50) was 3.45 µM (active).

Take `CN(C)N=O`: the outcome was inactive.

`O=C(O)C(F)(F)C(F)(F)C(F)(F)C(F)(F)C(F)(F)C(F)(F)F`: the AC50 was 17.3 µM (active).

Turning to `C=C(C)C(=O)[O][Sn]([CH2]CCC)([CH2]CCC)[CH2]CCC`, the AC50 was 6.14 µM (active).

Turning to `O=C(O)C(F)(F)C(F)(F)C(F)(F)C(F)(F)C(F)(F)C(F)(F)C(F)(F)C(F)(F)C(F)(F)C(F)(F)F`, the AC50 was 5.1 µM (active).

The target of another assay is guinea pig Leukotriene D4 Receptor (LTD4), CYSLTR1 (gene 100135514) (UniProt Q2NNR5). The assay is described as follows: NVS_GPCR_gLTD4: NovaScreen (NVS) G Protein-Coupled Receptor Assay for guinea pig Leukotriene D4 Receptor (LTD4) (AID 2283248). The method in brief: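 Radioligand displacement on guinea pig lung membranes, 1 h incubation, filtration and scintillation counting; DMSO as negative control. Duplicate 25 uM primary screen, then singleton concentration-response up to 50 uM.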
guinea pig Leukotriene D4 Receptor (LTD4), CYSLTR1 (gene 100135514), sequence (Q2NNR5 whole entry, looked up): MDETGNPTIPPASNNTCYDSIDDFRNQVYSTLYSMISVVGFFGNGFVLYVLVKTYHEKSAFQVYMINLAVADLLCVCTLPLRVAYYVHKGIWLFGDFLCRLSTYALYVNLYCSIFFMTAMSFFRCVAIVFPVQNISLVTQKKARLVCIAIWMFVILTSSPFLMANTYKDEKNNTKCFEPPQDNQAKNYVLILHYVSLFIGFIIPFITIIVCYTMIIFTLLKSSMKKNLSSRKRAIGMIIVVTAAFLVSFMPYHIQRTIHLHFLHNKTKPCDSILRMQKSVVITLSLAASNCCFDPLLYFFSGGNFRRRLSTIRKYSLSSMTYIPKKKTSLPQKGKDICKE
For `CC(=O)[O][Hg][c]1ccccc1`, the AC50 is 1.58 µM (active).

As for `C=C(C)C(=O)[O][Sn]([CH2]CCC)([CH2]CCC)[CH2]CCC`, the AC50 was 1.86 µM (active).

With `COP(=S)(OC)Oc1ccc(Sc2ccc(OP(=S)(OC)OC)cc2)cc1`, the call was inactive.

As for `O=C(O)C(F)(F)C(F)(F)C(F)(F)C(F)(F)C(F)(F)C(F)(F)C(F)(F)C(F)(F)C(F)(F)C(F)(F)F`, the result was inactive.

Consider `ClCCBr`, for which the result was inactive.

Another assay deals with human Serotonin, 5-Hydroxytryptamine Receptor 2A (5HT2A), HTR2A (gene 3356) (UniProt P28223). The assay is described as follows: NVS_GPCR_h5HT2A: NovaScreen (NVS) G Protein-Coupled Receptor Assay for human Serotonin, 5-Hydroxytryptamine Receptor 2A (5HT2A) (AID 2283249). How it is done: as §2, with “NVS_GPCR_h5HT2A” for “NVS_GPCR_bAdoR_NonSelective”, “Human cortex” for “Bovine striatal membranes”, “1.5 hours” for “1 hour”, “48-well plate.NVS_GPCR_h5HT2A” for “96-well plate.NVS_GPCR_bAdoR_NonSelective”, “NVS_GPCR_h5HT2A,” for “NVS_GPCR_bAdoR_NonSelective,”, “HTR2A.” for “ADORA1.”
human Serotonin, 5-Hydroxytryptamine Receptor 2A (5HT2A), HTR2A (gene 3356), sequence (P28223 whole entry, looked up): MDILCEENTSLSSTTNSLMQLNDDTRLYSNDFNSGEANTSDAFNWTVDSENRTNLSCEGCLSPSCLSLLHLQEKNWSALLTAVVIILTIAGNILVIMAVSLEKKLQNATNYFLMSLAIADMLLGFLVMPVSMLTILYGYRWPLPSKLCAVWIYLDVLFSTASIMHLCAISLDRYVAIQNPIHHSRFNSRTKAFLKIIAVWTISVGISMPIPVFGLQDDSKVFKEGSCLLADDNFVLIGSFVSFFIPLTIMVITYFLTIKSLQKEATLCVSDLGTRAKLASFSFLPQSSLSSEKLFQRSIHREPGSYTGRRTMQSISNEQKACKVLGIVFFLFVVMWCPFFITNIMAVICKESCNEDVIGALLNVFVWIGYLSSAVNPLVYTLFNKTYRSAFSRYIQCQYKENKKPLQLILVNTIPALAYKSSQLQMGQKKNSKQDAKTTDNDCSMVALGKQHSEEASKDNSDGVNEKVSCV
as §1
Turning to `CC(=O)[O][Hg][c]1ccccc1`, the half-maximal activity concentration (AC50) was 19.1 µM (active).

For the compound `CCC(=O)C(CC(C)N(C)C)(c1ccccc1)c1ccccc1` (stereo unspecified), the AC50 is 5.61 µM (active).

With `CCN1CCC2(CC1)COc1cc3c(cc12)N(C(=O)c1ccc(-c2ccc(-c4nnc(C)o4)cc2C)cc1)CC3`, the AC50 is 10.2 µM (active).

In the case of `C=C(C)C(=O)[O][Sn]([CH2]CCC)([CH2]CCC)[CH2]CCC`, the AC50 is 36.2 µM (active).

For another assay, the system named is guinea pig Muscarinic, Peripheral (Mperiperal) Receptor, Non-selective Binding, gene 100379235. The assay is described as follows: NVS_GPCR_gMPeripheral_NonSelective: NovaScreen (NVS) G Protein-Coupled Receptor Assay for guinea pig Muscarinic, Peripheral (Mperiperal) Receptor, Non-selective Binding (AID 2283250). The method in brief:
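Guinea pig bladder membranes, radioligand binding read 1 h after dosing by filter scintillation counting; loss of signal vs DMSO. Primary duplicate screen at 25 uM, then concentration-response up to 50 uM.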
As to `CC(=O)[O][Hg][c]1ccccc1`, the AC50 was 6 µM (active).

Regarding `CCC(=O)C(CC(C)N(C)C)(c1ccccc1)c1ccccc1` (stereo unspecified), the AC50 is 7.94 µM (active).

For the compound `CCN1CCC2(CC1)COc1cc3c(cc12)N(C(=O)c1ccc(-c2ccc(-c4nnc(C)o4)cc2C)cc1)CC3`, the AC50 was 1.79 µM (active).

Regarding `C=C(C)C(=O)[O][Sn]([CH2]CCC)([CH2]CCC)[CH2]CCC`, the AC50 was 14 µM (active).

Another assay has as its target human Serotonin, 5-Hydroxytryptamine Receptor 5A (5HT5A), HTR5A (gene 3361) (UniProt P47898). The assay is described as follows: NVS_GPCR_h5HT5A: NovaScreen (NVS) G Protein-Coupled Receptor Assay for human Serotonin, 5-Hydroxytryptamine Receptor 5A (5HT5A) (AID 2283251). As for the experimental part:
as §2, with “NVS_GPCR_h5HT5A” for “NVS_GPCR_bAdoR_NonSelective”, “HEK293” for “Bovine striatal membranes”, “a” for “a tissue-based”, “plate.NVS_GPCR_h5HT5A” for “plate.NVS_GPCR_bAdoR_NonSelective”, “NVS_GPCR_h5HT5A,” for “NVS_GPCR_bAdoR_NonSelective,”, “HTR5A.” for “ADORA1.”
as §1
As for `O=C1C2(Cl)C3(Cl)C4(Cl)C(Cl)(Cl)C5(Cl)C3(Cl)C1(Cl)C5(Cl)C24Cl` (stereo unspecified), the result was inactive.

Take `CC(=O)[O][Hg][c]1ccccc1`: the AC50 is 0.791 µM (active).

Take `CCC(=O)C(CC(C)N(C)C)(c1ccccc1)c1ccccc1` (stereo unspecified): the AC50 was 6.69 µM (active).

Turning to `CCN1CCC2(CC1)COc1cc3c(cc12)N(C(=O)c1ccc(-c2ccc(-c4nnc(C)o4)cc2C)cc1)CC3`, the AC50 is 23.4 µM (active).

As for `C=C(C)C(=O)[O][Sn]([CH2]CCC)([CH2]CCC)[CH2]CCC`, the AC50 is 2.16 µM (active).

For `O=C(O)C(F)(F)C(F)(F)C(F)(F)C(F)(F)C(F)(F)C(F)(F)C(F)(F)C(F)(F)C(F)(F)C(F)(F)F`, the call was inactive.
